For some assays here: Entries with a potency or affinity are not part of this list.
Columns and labels:
Design in all cases: scale not given: direction of the effect not stated beside the values
[1] = molecular target: Protein translocase subunit SecA (Escherichia coli (strain K12)) (UniProt P10408); experiment: Assay to Identify E. coli SecA ATPase Inhibitors; format: functional; details: 30 µM
[2] = molecular target: T1, Ubiquitin-activating enzyme e1, putative (Leishmania donovani (strain BPK282A1)) (UniProt E9BSI1); experiment: Leishmania donovani Ubiquitin Activating Enzyme (LdE1); format: functional; details: 30 µM
T1 sequence (whole entry): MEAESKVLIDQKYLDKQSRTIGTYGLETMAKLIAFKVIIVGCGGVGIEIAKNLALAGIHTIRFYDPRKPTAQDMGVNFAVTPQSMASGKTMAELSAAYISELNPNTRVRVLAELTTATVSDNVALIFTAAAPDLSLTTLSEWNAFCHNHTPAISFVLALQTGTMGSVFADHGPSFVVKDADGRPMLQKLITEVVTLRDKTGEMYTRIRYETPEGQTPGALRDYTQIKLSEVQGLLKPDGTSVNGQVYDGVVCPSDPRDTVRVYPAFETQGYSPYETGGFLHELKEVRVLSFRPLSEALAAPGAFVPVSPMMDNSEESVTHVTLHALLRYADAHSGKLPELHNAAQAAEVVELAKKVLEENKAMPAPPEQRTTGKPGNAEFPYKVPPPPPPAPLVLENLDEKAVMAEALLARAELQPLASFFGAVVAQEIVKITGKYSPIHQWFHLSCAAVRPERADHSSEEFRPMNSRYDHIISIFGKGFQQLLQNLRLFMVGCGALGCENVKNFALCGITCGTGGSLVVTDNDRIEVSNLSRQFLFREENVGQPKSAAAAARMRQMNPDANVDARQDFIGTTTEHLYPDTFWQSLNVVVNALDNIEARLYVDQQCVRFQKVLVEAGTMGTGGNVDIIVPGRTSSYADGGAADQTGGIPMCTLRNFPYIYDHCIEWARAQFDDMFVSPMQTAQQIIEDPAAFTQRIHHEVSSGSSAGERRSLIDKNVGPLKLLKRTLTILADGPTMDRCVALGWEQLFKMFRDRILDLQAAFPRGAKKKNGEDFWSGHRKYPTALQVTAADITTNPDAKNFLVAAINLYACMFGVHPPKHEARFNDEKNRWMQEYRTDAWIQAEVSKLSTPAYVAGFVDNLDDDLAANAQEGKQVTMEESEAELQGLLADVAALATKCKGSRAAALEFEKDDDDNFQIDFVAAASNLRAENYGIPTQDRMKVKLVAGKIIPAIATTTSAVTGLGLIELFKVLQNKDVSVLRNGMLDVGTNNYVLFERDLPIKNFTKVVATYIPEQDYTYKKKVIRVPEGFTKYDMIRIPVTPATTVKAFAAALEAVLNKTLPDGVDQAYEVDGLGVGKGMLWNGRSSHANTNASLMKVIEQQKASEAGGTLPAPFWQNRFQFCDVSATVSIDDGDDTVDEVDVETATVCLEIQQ

[3] = molecular target: AMP-activated protein kinase, AMPK (Homo sapiens) (UniProt P54646+O43741+P54619+Q9UGJ0+Q9Y478+Q13131+Q9UGI9); experiment: AMP-dependent Kinase enzyme assay. An in vitro enzyme assay that detects ADP turnover that is directly proportional to AMPK activity. This uses naive AMPK that is activated during the assay with MK-8722; format: functional; details: 30 µM
[4] = molecular target: Sialic acid-binding Ig-like lectin 9 (Homo sapiens) (UniProt Q9Y336); experiment: Hs-Siglec9 ALPHAscreen SOP 20170721; details: 10 µM
Trypanosoma cruzi = experiment: Trypanosoma cruzi phosphomannomutase and mannose-1-phosphate guanylyltransferase assay; format: functional; details: 10 µM
[5] = molecular target: T2, Arginase-2, mitochondrial (Homo sapiens) (UniProt P78540); experiment: in vitro enzyme assay to detect the production of urea directly proportional to the activity of Arginase II; format: functional; details: 33.3 µM; further: in the data most compounds retested in dose-response had high values
T2 sequence (whole entry): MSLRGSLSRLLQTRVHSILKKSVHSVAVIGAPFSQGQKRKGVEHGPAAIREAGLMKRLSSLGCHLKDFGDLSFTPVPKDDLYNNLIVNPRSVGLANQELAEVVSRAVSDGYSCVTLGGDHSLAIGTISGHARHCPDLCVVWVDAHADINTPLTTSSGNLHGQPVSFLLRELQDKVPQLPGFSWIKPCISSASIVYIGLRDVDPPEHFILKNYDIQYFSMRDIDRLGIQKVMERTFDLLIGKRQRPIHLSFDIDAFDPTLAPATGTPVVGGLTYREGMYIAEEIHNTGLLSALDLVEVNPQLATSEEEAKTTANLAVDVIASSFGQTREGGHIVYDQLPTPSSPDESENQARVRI

[6] = molecular target: T3, Proteasome subunit beta (Trypanosoma cruzi) (UniProt O96673); experiment: Trypanosoma cruzi proteasome chymotrypsin-like activity (TcProtChymo) assay.; further: in the data most compounds retested in dose-response had high values; format: functional; details: 9.37 µM
T3 sequence (whole entry): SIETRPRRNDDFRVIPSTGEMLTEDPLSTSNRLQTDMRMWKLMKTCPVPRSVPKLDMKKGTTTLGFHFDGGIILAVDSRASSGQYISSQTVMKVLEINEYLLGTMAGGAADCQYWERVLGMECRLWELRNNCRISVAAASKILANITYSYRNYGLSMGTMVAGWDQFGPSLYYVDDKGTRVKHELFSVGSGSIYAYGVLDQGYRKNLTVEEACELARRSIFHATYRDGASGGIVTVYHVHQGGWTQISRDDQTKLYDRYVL

Homo sapiens = organism: Homo sapiens; experiment: To identify inhibition of the IFN signalling (Jak-Stat) pathway via expression of an eGFP reporter gene under the control of an IFN-stimulated response element (ISRE) containing MxA promoter.; format: functional; details: 30 µM
[7] = molecular target: T4, Tyrosyl-tRNA synthetase, putative (Trypanosoma cruzi (strain CL Brener)) (UniProt Q4DSP6); experiment: Trypanosoma cruzi tyrosyl tRNA synthetase (TcYRS) _High Tyrosine SOP; format: functional; details: 30 µM; further: in the data most compounds retested in dose-response had high values
T4 sequence (whole entry): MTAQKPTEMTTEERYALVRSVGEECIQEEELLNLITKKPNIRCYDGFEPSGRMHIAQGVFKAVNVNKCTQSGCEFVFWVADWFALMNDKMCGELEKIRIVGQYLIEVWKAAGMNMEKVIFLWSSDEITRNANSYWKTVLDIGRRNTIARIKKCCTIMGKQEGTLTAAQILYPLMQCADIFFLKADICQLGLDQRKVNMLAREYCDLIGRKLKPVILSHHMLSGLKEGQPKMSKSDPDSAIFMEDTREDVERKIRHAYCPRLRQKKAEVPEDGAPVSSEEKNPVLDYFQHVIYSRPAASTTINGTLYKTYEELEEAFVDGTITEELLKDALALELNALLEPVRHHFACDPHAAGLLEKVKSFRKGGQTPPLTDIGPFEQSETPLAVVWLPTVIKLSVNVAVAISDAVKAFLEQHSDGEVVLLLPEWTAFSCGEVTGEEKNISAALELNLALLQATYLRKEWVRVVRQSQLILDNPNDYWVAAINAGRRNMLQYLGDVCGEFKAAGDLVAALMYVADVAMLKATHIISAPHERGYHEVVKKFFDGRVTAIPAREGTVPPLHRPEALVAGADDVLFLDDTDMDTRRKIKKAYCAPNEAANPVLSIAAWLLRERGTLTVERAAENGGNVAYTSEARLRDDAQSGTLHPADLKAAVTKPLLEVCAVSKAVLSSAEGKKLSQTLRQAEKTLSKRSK

[8] = molecular target: T4, Tyrosyl-tRNA synthetase, putative (Trypanosoma cruzi (strain CL Brener)); experiment: Trypanosoma cruzi tyrosyl tRNA synthetase (TcYRS) SOP; format: functional; details: 30 µM
[9] = molecular target: Chromo domain-containing protein 1 (Saccharomyces cerevisiae (strain ATCC 204508 / S288c) (Baker's yeast)) (UniProt P32657); experiment: ScCHD-1 Enzyme Inhibition Assay; format: functional; details: 30 µM; further: in the data most compounds retested in dose-response had high values
Sequence of Chromo domain-containing protein 1 (Saccharomyces cerevisiae (strain ATCC 204508 / S288c) (Baker's yeast)) (P32657 whole entry, the tested form may be a part): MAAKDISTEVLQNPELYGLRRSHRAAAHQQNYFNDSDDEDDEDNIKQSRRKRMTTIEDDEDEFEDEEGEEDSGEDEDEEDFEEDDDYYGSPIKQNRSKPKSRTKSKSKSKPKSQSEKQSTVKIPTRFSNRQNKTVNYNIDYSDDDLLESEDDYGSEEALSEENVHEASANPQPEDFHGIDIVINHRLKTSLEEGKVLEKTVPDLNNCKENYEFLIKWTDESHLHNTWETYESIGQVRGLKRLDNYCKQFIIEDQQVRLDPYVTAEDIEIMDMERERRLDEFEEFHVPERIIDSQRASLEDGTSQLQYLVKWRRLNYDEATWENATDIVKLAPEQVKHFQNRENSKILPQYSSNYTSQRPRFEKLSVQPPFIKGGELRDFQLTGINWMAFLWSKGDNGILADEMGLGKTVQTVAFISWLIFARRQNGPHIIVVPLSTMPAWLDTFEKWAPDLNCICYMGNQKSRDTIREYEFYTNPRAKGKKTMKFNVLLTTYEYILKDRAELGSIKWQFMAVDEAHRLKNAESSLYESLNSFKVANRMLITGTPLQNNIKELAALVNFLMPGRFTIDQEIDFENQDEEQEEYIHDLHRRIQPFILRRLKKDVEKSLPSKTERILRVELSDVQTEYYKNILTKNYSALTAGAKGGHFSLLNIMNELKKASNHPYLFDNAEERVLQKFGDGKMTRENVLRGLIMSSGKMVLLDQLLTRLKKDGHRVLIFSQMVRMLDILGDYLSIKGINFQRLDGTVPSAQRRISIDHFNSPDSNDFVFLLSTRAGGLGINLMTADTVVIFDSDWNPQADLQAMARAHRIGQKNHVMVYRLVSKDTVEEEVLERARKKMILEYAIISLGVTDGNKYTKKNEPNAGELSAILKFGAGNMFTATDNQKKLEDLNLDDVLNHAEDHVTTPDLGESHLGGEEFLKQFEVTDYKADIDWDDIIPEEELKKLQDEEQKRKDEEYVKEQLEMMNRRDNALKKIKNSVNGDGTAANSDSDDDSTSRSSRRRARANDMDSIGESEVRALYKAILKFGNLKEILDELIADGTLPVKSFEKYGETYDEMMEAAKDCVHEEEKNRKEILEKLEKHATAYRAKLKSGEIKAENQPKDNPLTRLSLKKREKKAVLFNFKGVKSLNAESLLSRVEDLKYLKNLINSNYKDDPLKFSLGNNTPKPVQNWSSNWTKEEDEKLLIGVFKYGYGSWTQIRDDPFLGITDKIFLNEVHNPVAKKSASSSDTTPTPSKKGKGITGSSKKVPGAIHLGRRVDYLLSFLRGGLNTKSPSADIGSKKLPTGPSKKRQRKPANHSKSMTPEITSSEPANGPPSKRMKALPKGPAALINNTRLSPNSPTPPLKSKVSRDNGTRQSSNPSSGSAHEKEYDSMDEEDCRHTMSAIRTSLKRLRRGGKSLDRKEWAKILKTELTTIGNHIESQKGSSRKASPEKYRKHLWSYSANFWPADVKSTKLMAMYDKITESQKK

Sequence of Sialic acid-binding Ig-like lectin 9 (Homo sapiens) (Q9Y336 whole entry): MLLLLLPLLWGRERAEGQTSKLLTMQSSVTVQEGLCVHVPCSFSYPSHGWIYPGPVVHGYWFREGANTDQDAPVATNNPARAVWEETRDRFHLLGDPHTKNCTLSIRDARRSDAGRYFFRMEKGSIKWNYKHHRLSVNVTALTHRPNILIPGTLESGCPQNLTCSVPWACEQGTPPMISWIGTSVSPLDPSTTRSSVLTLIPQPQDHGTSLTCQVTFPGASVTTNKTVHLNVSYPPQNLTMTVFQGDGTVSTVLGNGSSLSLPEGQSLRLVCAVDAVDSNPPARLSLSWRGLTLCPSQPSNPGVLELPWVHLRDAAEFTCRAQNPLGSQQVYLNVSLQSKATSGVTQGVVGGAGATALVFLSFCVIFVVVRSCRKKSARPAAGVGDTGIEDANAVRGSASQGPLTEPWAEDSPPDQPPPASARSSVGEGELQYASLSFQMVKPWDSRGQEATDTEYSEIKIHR
Sequence of Protein translocase subunit SecA (Escherichia coli (strain K12)) (P10408 whole entry): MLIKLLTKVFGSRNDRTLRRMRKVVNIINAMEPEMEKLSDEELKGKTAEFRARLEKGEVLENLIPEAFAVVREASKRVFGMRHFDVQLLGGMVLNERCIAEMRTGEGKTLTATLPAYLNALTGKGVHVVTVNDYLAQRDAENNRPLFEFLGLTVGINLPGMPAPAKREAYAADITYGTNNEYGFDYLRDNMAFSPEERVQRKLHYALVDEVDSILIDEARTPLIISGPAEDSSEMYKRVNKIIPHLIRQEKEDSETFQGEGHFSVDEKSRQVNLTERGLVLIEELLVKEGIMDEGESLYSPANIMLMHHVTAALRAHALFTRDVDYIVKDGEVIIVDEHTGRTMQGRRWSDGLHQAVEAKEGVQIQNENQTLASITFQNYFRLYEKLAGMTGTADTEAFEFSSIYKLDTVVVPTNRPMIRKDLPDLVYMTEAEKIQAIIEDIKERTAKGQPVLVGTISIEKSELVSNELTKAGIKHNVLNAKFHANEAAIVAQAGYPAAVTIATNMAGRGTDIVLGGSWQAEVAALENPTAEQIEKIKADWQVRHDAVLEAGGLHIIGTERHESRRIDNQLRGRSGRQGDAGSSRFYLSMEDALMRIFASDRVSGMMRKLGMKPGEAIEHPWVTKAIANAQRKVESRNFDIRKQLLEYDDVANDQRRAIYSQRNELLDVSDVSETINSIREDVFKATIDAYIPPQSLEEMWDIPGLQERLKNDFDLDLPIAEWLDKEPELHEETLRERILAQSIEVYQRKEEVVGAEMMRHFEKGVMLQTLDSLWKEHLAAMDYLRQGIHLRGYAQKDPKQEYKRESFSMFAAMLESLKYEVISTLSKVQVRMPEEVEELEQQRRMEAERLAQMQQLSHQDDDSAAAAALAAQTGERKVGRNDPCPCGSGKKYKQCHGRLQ

Structure (SMILES)	Percent Effect [1]	Percent Effect [2]	Percent Effect [3]	Percent Effect [4]	Percent Effect (Trypanosoma cruzi)	Percent Effect [5]	Percent Effect [6]	Percent Effect (Homo sapiens)	Percent Effect [7]	Percent Effect [8]	Percent Effect [9]
Cc1ccc(C(=O)N2CCn3cc(CN(C)Cc4ccco4)nc3C2)o1	2.2%	0%	3.27%	0.0829%	-4.24%	3.23%	3.13%	0.489%	1.06%	3.85%	105%
c1csc(-c2nc(CN3CCCC3Cn3cncn3)co2)c1 (stereo unspecified)	-2.28%	-5.48%	-7.9%	1.3%	6.86%	-3.18%	5.68%	-9.88%	2.15%	5%	-3.71%
O=C1NCC2(CCCN(CCc3ccccc3)C2)Oc2ccccc21 (stereo unspecified)	-3.06%	6.76%	2.18%	-8.67%	-3.36%	2.55%	6.86%	15.8%	-1.07%	6.49%	-14.2%
O=C(NCc1cccnc1)C1=NN(c2ccccc2)C(=O)CN1	-0.966%	18.9%	8.77%	14.9%	0.293%	26.1%	15%	-2.67%	6.45%	18.5%	-8.57%
O=C(NC1CCCC1)[C@@H]1CN(Cc2nccs2)C[C@H]2OCC[C@H]21	-5.51%	2.67%	-3.12%	-3.59%	-1.77%	1.63%	-3.26%	21.4%	3.19%	-3.85%	7.18%
CN(C)C(=O)N1CCN(Cc2cnn(C)c2)CC2(CNC(=O)C2)C1 (stereo unspecified)	-2.48%	0%	2.36%	11.3%	-3.03%	-2.87%	17%	3.58%	4.32%	2.56%	3.46%
COc1cccc(C2CCCN2C(=O)c2cc3c([nH]c2=O)CCC3)c1 (stereo unspecified)	-1.17%	5.41%	0.0672%	-4.05%	1.17%	25%	16%	5.64%	7.92%	6.1%	-6.8%
O=C(NCCOc1ccc(F)c(F)c1)NCc1ccncc1	-1.97%	5.41%	0.439%	-1.88%	-2.32%	-2.86%	11.2%	14.5%	-0.529%	4.88%	-2.73%
Cc1csc(NC(=O)CN2CCC(c3ccnn3CCO)CC2)n1	-4.67%	25.3%	-7.88%	-3.79%	4.06%	0%	9.42%	47.6%	8.37%	26.6%	-7.33%
O=C(CCNC(=O)c1ccccc1)Nc1ccncc1	1.26%	10.5%	6.49%	-0.508%	-4.58%	-8.28%	13.5%	3.87%	2.13%	10.4%	-2.65%
CC(NC(=O)N(C)Cc1ccc(Cl)s1)c1ccccn1 (stereo unspecified)	-2.39%	13.9%	9.06%	-0.224%	0.308%	1.07%	6.86%	14.4%	3.12%	12.7%	-14.9%
CCN1CCCN(C(=O)c2cnc(OC(C)C)c(Cl)c2)CC1	-2.83%	-8.22%	9.83%	-2.64%	-15.9%	-1.2%	3.68%	6.45%	1.04%	-30.9%	1.65%
CNc1cncc(C2CCCN2Cc2ccccn2)n1 (stereo unspecified)	-2.75%	-4.05%	3.64%	7.85%	2.37%	1.62%	29.5%	-2.5%	9.68%	9.09%	-18.3%
CCn1cc(CN2CCCN(C(=O)CCc3ccncc3)CC2)cn1	-3.49%	26%	-14.6%	4.57%	1.87%	-0.712%	5.91%	23.6%	8.74%	14.6%	-7.66%
Cn1cc(N2CC3(CCN(S(=O)(=O)C4CC4)C3)CC2=O)cn1 (stereo unspecified)	-2.73%	18.7%	-7.51%	-0.00481%	3.09%	-11.3%	10.6%	-1.37%	7.29%	27.5%	-13.5%
Cc1cnn(C2CCCN(C(=O)c3ccnc(N(C)C)c3)C2)c1 (stereo unspecified)	-0.378%	19%	-4.04%	-2.57%	-1.54%	0.645%	10.3%	19.4%	1.04%	5.06%	-31.1%

Source: ChEMBL document CHEMBL3988442, “University of Dundee, Small-Polar-MMV Screening Library” (2021)
